{"source": "PubChem BioAssay (Tox21)", "note": "Where “and” joins values, the source holds several entries; their conditions need not be identical. Identical values can stand only once. Records with an inconclusive call do not appear. A call without a number means that no potency is given here. Calls of active or inactive are those of the source. Calls follow the shape of the dose curve; as a rule, active = well fitted activation curve with a large enough effect in the signal ratio in the repeat runs (not every such curve was filed as active); inconclusive = weak or mixed curves, or effect the other way; inactive = no such curve, though single readings can be large or run the other way; the % refers to the signal ratio. Potency is read from the fitted curve at half-maximal effect.", "data": [{"test": "qHTS assay for small molecule agonists of the antioxidant response element (ARE) signaling pathway (AID 743202)", "conditions": "HepG2 ARE-bla reporter, beta-lactamase FRET, 16 h; series mostly up to 73.3 µM", "excerpt": "U.S. Tox21 Program National Center for Advancing Translational Sciences [NCATS] NIH Chemical Genomics Center [NCGC] U.S. Environmental Protection Agency [EPA] National Institutes of Environmental Health Sciences [NIEHS] National Toxicology Program [NTP] U.S. Food and Drug Administration [FDA] Tox21 Assay Overview: Oxidative stress has been implicated in the pathogenesis of a variety of diseases ranging from cancer to neurodegeneration. The antioxidant response element (ARE) signaling pathway plays an important role in the amelioration of oxidative stress. The CellSensor ARE-bla HepG2 cell line (Invitrogen) can be used for analyzing the Nrf2/antioxidant response signaling pathway. Nrf2 (NF-E2-related factor 2) and Nrf1 are transcription factors that bind to AREs and activate these genes. The CellSensor ARE-bla Hep G2 cell line contains a beta-lactamase reporter gene under control of the Antioxidant Response Element (ARE) stably integrated into HepG2 cells. The activation of the report gene under culture conditions can be detected by fluorescence intensity. This cell line has been used to screen the Tox21 10K compound library to identify agonists that induce oxidative stress.\nTox21 Assay Protocol Summary: The ARE-bla cells were dispensed at 2,000 cells/5 ul/well in 1536-well black wall/clear bottom plates using a Multidrop dispenser. After the assay plates were incubated at a 37 C/5% CO2 incubator for 5 hours, 23 nL of compounds dissolved in DMSO, positive controls or DMSO only was transferred to the assay plate by a pin tool. The plates were incubated at 37 C for 16 hours. After 1 uL of LiveBLAzer B/G FRET substrate was added using a Flying Reagent Dispenser, the plates were incubated at room temperature for 2 hours, and fluorescence intensity was measured by an Envision plate reader.", "values": [{"smiles": "CC(NN)c1ccccc1", "note": "(stereo not given)", "Potency": "inactive"}, {"smiles": "CCCN(CCC)C(=O)C(CCC(=O)OCCCN1CCN(CCOC(=O)Cc2c(C)n(C(=O)c3ccc(Cl)cc3)c3ccc(OC)cc23)CC1)NC(=O)c1ccccc1", "note": "(stereo not given)", "Potency": "inactive"}, {"smiles": "CSc1ccc(C(=O)c2[nH]c(=O)[nH]c2C)cc1", "Potency": "inactive"}, {"smiles": "CCCCCOC(=O)CCCC", "Potency": "inactive"}, {"smiles": "NNC(=O)c1cccc(C(=O)NN)c1", "Potency": "inactive"}, {"smiles": "O=C(c1ccc(F)cc1)C1CCN(CCn2c(=O)[nH]c3ccccc3c2=O)CC1", "Potency": "inactive"}, {"smiles": "CC(C)(C)c1ccc(C(=O)O)cc1", "Potency": "inactive"}, {"smiles": "O=C1c2ccccc2Cc2ccccc21", "Potency": "inactive"}, {"smiles": "Nc1c(Cl)cc(Cl)cc1Cl", "Potency": "inactive"}, {"smiles": "CC(C)CCCCCCCCCCCCCCC(=O)O", "Potency": "inactive"}, {"smiles": "CC(=O)SC[C@@H](Cc1ccccc1)C(=O)NCC(=O)OCc1ccccc1", "Potency": "inactive"}, {"smiles": "NNc1nc(-c2ccc([N+](=O)[O-])cc2)cs1", "Potency": "9.69 µM (active)"}, {"smiles": "CCCCCCCCS(=O)C(C)Cc1ccc2c(c1)OCO2", "note": "(stereo not given)", "Potency": "19.7 µM (active)"}, {"smiles": "Nc1cc(C(F)(F)F)ccc1S", "Potency": "inactive"}, {"smiles": "N=C1N=C(N)c2ccccc21", "Potency": "19.3 µM (active)"}, {"smiles": "CCCC1O[C@@H]2C[C@H]3[C@@H]4CCC5=CC(=O)C=C[C@]5(C)[C@H]4[C@@H](O)C[C@]3(C)[C@]2(C(=O)CO)O1", "note": "(stereo not given in full)", "Potency": "30.7 µM (active) and 54.5 µM (active)"}, {"smiles": "On1ccccc1=S", "Potency": "15.2 µM (active)"}, {"smiles": "O=c1[nH]cnc2nc[nH]c12", "Potency": "inactive"}, {"smiles": "Cn1cc(C(=O)[C@@H]2CCc3nc[nH]c3C2)c2ccccc21", "Potency": "inactive"}, {"smiles": "CCCCCCCC(=O)[O-].CCCCCCCC(=O)[O-].[Zn+2]", "Potency": "inactive"}, {"smiles": "C[C@@H]1C[C@H]2[C@@H]3CCC4=CC(=O)C=C[C@]4(C)[C@@]3(Cl)[C@@H](O)C[C@]2(C)[C@@]1(OC(=O)c1ccco1)C(=O)CCl", "Potency": "13.3 µM (active)"}, {"smiles": "CC1(C)CCC(C)(C)c2cc(C(=O)Nc3ccc(C(=O)O)cc3)ccc21", "Potency": "inactive"}, {"smiles": "CC[C@H](c1ccc(O)cc1)[C@@H](CC)c1ccc(O)cc1", "Potency": "4.22 µM (active)"}, {"smiles": "Cc1oc(-c2ccccc2)nc1CCC(=O)c1ccc(CC2SC(=O)NC2=O)cc1", "note": "(stereo not given)", "Potency": "13.3 µM (active)"}, {"smiles": "ON=C1CCCC1", "Potency": "inactive"}, {"smiles": "CC(C)(C)C1CCC(CC2=C(O)c3ccccc3C(=O)C2=O)CC1", "note": "(stereo not given)", "Potency": "2.11 µM (active)"}, {"smiles": "O=[N+]([O-])c1ccccc1Nc1ccccc1", "Potency": "inactive"}, {"smiles": "CCC(CN)=C(c1ccccc1)c1ccccc1", "Potency": "inactive"}, {"smiles": "Cc1cccc(S(=O)(=O)O)c1C", "Potency": "inactive"}, {"smiles": "CCCC/C=C/CCCCO", "Potency": "inactive"}, {"smiles": "[O-][n+]1ccccc1SSc1cccc[n+]1[O-]", "Potency": "3.66 µM (active)"}, {"smiles": "CCCC(C)c1ccccc1O", "note": "(stereo not given)", "Potency": "inactive"}, {"smiles": "O=C(O)c1cc(O)c2c(c1)C(=O)c1cccc(O)c1C2=O", "Potency": "25.1 µM (active)"}, {"smiles": "O=CC=C(c1ccccc1)c1ccccc1", "Potency": "43.6 µM (active)"}, {"smiles": "O=C1CCCCCN1SSN1CCCCCC1=O", "Potency": "inactive"}, {"smiles": "Cc1ccc(O)c2ncccc12", "Potency": "4.22 µM (active)"}, {"smiles": "C[C@H]1[C@H]2CC[C@H]3[C@@H]4CC=C5C[C@@H](N(C)C)CC[C@]5(C)[C@H]4CC[C@]23CN1C", "Potency": "inactive"}, {"smiles": "C[C@]12CCC(=O)C=C1CC[C@@H]1[C@@H]2[C@@H](O)C[C@@]2(C)[C@H]1CC[C@]2(O)C(=O)COC(=O)CCC(=O)O", "Potency": "inactive"}, {"smiles": "CCOC(=O)O[C@]1(C(=O)OCCl)CC[C@H]2[C@@H]3CCC4=CC(=O)C=C[C@]4(C)[C@H]3[C@@H](O)C[C@@]21C", "Potency": "10.6 µM (active)"}, {"smiles": "Nc1ccc2cc(S(=O)(=O)O)cc(O)c2c1N=Nc1ccccc1C(F)(F)F", "Potency": "inactive"}]}]}
